The record followed here is ChEMBL document CHEMBL1961873, “Compounds: GSK PKIS; Assays: Nanosyn kinase panel” (2012).

Each structure is given as a SMILES string.

For experiment [1], the target named is Tyrosine-protein kinase Fer (Homo sapiens) (UniProt P16591). The settings on record: at 1 µM.
Experiment [2] addresses Tyrosine-protein kinase Fes/Fps (Homo sapiens) (UniProt P07332). The following applies: at 0.1 µM.
Experiment [3] has the same target. The following applies: at 1 µM.
Experiment [4] concerns the target Fibroblast growth factor receptor 1 (Homo sapiens) (UniProt P11362). The settings on record: at 0.1 µM.
For experiment [5] the target is unchanged. The settings on record: at 1 µM.
The target in experiment [6] is Fibroblast growth factor receptor 2 (Homo sapiens) (UniProt P21802). The following applies: at 0.1 µM.
Experiment [7] shares this target. The settings on record: at 1 µM.
For experiment [8], the target named is Fibroblast growth factor receptor 3 (Homo sapiens) (UniProt P22607). The following applies: at 0.1 µM.
For experiment [9] the target is unchanged. The following applies: at 1 µM.
In experiment [10] the target is Fibroblast growth factor receptor 4 (Homo sapiens) (UniProt P22455). The settings on record: at 0.1 µM.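 Also: values are mean percent inhibition of FGFR4.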
Fibroblast growth factor receptor 4 (Homo sapiens), sequence (P22455 22-802 limits assumed): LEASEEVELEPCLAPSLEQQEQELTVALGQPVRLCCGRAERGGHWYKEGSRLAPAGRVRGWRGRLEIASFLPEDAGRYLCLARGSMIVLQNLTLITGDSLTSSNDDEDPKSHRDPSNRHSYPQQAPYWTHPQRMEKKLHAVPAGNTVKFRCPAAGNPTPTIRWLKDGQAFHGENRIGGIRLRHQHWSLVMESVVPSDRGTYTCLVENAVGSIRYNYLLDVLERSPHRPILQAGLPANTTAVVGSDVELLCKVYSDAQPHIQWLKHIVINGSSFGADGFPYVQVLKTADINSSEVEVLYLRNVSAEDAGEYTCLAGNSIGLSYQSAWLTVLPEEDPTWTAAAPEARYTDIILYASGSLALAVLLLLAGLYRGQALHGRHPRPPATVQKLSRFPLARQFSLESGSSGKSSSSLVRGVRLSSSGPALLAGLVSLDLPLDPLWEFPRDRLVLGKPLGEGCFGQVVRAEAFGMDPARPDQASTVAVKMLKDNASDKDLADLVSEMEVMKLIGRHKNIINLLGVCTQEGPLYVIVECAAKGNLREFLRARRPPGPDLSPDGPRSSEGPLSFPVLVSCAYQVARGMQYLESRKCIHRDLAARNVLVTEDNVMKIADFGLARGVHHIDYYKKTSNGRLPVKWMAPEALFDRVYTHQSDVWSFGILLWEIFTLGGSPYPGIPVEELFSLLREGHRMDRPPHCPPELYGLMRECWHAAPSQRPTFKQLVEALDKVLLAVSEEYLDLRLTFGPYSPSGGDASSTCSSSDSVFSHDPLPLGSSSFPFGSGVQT

Tyrosine-protein kinase Fes/Fps (Homo sapiens), sequence (P07332 whole entry): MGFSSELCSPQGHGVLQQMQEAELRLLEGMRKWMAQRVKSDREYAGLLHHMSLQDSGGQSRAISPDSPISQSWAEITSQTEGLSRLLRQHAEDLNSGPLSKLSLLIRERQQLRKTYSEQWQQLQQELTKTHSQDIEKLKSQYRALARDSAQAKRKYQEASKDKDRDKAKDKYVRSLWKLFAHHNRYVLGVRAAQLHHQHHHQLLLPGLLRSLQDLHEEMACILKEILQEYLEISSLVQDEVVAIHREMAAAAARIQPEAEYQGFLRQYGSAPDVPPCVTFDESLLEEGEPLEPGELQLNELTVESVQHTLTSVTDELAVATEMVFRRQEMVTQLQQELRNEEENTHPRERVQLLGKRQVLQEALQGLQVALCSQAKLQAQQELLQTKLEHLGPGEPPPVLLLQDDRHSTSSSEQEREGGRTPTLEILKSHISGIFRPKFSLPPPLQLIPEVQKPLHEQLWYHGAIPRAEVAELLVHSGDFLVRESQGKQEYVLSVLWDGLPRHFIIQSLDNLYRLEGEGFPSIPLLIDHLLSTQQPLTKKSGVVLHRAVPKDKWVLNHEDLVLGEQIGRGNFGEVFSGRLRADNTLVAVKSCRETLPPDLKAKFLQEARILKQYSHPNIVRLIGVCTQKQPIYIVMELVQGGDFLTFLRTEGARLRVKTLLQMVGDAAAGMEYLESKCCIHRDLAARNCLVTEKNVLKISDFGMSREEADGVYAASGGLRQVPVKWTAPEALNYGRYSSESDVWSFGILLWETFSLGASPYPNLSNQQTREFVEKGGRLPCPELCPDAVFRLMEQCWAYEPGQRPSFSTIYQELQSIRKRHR
Fibroblast growth factor receptor 1 (Homo sapiens), sequence (P11362 22-822 limits assumed): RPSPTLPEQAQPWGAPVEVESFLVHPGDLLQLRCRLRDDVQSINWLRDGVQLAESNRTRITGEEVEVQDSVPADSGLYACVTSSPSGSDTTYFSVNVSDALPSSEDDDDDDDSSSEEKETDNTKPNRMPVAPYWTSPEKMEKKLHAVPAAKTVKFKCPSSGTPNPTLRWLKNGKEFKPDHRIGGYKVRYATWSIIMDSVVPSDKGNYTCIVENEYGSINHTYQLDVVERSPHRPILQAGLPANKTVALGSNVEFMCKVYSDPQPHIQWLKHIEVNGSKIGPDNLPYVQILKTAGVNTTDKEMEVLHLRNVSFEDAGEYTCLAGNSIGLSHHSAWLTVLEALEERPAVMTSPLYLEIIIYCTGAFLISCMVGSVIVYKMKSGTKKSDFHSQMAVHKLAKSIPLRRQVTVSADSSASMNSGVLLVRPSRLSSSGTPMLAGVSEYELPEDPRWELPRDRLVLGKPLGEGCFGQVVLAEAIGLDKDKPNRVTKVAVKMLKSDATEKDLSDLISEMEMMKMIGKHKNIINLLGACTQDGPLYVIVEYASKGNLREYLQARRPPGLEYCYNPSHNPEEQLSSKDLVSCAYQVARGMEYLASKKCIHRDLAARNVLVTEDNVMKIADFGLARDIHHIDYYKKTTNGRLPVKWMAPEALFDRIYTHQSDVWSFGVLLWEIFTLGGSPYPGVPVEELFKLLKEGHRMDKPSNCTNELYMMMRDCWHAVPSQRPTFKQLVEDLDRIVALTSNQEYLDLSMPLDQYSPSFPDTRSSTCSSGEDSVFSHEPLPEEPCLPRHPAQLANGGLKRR
Tyrosine-protein kinase Fer (Homo sapiens), sequence (P16591 whole entry, looked up): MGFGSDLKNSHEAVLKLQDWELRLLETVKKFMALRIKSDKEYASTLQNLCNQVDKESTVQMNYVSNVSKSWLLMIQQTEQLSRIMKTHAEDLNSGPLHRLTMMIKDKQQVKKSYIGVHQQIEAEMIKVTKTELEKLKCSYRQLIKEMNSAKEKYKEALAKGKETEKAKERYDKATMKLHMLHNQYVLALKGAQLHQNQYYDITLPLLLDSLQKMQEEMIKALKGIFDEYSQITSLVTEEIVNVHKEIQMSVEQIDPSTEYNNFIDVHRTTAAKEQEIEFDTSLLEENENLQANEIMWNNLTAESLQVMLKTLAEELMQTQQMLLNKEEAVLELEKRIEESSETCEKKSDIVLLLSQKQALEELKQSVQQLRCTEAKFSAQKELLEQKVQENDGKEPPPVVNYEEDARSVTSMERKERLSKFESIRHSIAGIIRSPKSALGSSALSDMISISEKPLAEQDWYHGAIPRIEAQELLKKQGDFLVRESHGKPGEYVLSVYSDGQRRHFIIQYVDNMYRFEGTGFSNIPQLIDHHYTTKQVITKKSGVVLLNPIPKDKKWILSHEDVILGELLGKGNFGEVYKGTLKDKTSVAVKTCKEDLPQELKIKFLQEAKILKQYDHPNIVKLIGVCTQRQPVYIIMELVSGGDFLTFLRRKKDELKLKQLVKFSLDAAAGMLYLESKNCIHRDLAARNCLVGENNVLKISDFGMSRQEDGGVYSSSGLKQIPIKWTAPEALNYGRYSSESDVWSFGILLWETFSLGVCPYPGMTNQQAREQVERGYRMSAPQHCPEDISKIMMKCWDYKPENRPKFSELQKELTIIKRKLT
Fibroblast growth factor receptor 3 (Homo sapiens), sequence (P22607 23-806 limits assumed): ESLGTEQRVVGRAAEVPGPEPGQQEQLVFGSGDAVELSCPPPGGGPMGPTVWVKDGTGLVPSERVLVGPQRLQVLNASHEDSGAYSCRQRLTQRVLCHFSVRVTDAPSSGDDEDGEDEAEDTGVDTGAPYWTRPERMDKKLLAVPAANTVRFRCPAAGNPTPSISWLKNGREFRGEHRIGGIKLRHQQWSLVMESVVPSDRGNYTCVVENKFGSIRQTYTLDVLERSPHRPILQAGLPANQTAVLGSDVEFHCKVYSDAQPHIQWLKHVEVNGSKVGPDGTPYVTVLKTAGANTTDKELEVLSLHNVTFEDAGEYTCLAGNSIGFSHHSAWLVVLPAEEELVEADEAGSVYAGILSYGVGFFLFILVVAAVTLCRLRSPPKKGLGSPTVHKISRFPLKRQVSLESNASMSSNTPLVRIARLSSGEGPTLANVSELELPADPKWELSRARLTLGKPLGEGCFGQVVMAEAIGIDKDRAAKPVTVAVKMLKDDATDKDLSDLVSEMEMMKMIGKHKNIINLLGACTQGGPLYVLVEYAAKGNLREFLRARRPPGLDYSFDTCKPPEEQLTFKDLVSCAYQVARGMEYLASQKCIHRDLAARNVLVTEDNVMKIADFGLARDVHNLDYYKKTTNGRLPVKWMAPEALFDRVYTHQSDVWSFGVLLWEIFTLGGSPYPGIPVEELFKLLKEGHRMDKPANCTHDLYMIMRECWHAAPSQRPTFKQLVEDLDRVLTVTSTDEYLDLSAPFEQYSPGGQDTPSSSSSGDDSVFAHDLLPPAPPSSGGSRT
Fibroblast growth factor receptor 2 (Homo sapiens), sequence (P21802 22-821 limits assumed): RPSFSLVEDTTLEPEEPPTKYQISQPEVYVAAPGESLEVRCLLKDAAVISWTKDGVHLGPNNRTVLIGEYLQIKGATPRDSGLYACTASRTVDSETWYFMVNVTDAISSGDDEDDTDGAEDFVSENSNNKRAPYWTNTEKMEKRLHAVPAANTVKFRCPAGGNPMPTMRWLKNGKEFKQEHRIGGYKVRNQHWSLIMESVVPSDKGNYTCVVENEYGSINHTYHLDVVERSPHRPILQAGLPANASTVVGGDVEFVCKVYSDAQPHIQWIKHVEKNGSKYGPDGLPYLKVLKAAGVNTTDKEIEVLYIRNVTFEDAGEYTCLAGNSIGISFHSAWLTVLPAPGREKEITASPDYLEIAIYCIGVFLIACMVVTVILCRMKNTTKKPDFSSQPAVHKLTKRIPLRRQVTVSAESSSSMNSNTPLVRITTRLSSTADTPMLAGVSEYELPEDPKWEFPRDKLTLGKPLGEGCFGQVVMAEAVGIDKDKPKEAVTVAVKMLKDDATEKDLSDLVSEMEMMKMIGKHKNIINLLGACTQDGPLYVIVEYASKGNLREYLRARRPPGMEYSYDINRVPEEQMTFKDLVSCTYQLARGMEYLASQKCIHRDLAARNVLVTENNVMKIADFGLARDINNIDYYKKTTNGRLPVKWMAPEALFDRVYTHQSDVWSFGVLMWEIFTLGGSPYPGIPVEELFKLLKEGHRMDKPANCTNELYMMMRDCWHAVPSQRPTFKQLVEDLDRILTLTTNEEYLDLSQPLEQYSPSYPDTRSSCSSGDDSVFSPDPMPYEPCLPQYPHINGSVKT

Broadly, the inhibition is the drop in the measured response relative to a control, in per cent. In the case of `FC(F)(F)c1cccc(-c2nn3ncccc3c2-c2ccnc(Nc3ccc4c(c3)OCCO4)n2)c1`, the inhibition in experiment [1] amounted to 10.8%; in experiment [2] it was 1.96%; in experiment [3] it was 3.62%; in [4] it was 2.8%; in experiment [5], 5.15%; in [6] it was 1.92%. In addition, the inhibition in experiment [7] came to 9.05%; in experiment [8], 4.74%; in [9], 7.93%; in [10], 0.03%.
For `CNC(=O)c1cncc(/C=C/c2ccccc2Cl)c1`, the inhibition in [1] is 3.78%; in experiment [2], 0.21%; in experiment [3] it was 0.02%; in experiment [4] it was -1%; in [5], -1.84%; in experiment [6] it was -1.98%. For the same molecule, the inhibition in experiment [7] worked out at 4.23%; in experiment [8] it was 0.84%; in [9], 1.98%; in [10] it was 1.47%.
As for `c1cc(-c2cnn3nc(N4CCOCC4)ccc23)nc(NC2CC2)n1`, the inhibition was 1.58% in experiment [1]; 3.42% in [2]; 4.53% in [3]; 8.29% in experiment [4]; 9.37% in [5]; 4.74% in experiment [6]. Moreover, the inhibition in [7] was determined as 11.4%; in [8], 6.59%; in [9], 10.9%; in [10], 1.73%.
As to `Nc1nc(-c2cccc(Cl)c2)c(-c2ccc3ncccc3n2)s1`, the inhibition in experiment [1] was 3.32%; in experiment [2] it was 3.08%; in [3], 4.47%; in [4], 3.71%; in experiment [5] it was 7.27%; in [6] it was 5.51%. Besides, the inhibition in [7] is 7.42%; in experiment [8] it was 4.38%; in experiment [9], 8.26%; in experiment [10], -1.18%.
Turning to `NC(=O)c1sc(-n2cnc3ccc(C(F)(F)F)cc32)cc1OCc1ccccc1Br`, the inhibition in experiment [1] is 2.2%; in experiment [2] it was 1.79%; in experiment [3], 2.43%; in experiment [4], 4.99%; in experiment [5], 5.11%; in [6], 4.53%. The inhibition in experiment [7] amounted to 4.28%; in experiment [8] it was 5.08%; in experiment [9] it was 3.54%; in [10], 4.08%.
For the molecule `c1ccc(COc2ccc(Nc3ncnc4ccc(-c5ccco5)cc34)cc2)cc1`, the inhibition in [1] is 4.05%; in experiment [2] it was 2.03%; in experiment [3], 1.74%; in experiment [4], -8.22%; in experiment [5], -7.82%; in [6] it was 1.65%. In addition, the inhibition in [7] came to 8.16%; in experiment [8], 2.01%; in experiment [9], 7.69%; in experiment [10], 3.87%.
Regarding `COc1ccc(CNC(=O)c2ccc(-c3cc(-c4nnc(C)o4)ccc3C)cc2)cc1`, the inhibition turned out to be 4.77% in [1]; 1.89% in [2]; 2.09% in experiment [3]; 3.05% in experiment [4]; 2.33% in experiment [5]; 3.51% in experiment [6]. Also, the inhibition in experiment [7] was 5.88%; in [8] it was 2.91%; in [9], 5.29%; in experiment [10], 3.34%.
As to `COc1ccc(-c2nn3ncccc3c2-c2ccnc(Nc3ccc4c(c3)OCCO4)n2)cc1`, the inhibition in experiment [1] was 11.8%; in experiment [2], 4.35%; in [3] it was 7.51%; in [4], -2.89%; in experiment [5] it was 11.2%; in experiment [6], 3.13%. Further, the inhibition is 22.1% in experiment [7], 3.94% in [8], 12.6% in [9] and 1.59% in experiment [10].
For the molecule `COc1cc2c(cc1Nc1nc(Nc3ccsc3C(N)=O)c3cc[nH]c3n1)N(C(=O)CN(C)C)CCC2(C)C`, the inhibition in experiment [1] came to 94.8%; in experiment [2], 76.5%; in experiment [3] it was 79.4%; in experiment [4], 7.38%; in [5], 4.2%; in [6] it was 5.74%. The inhibition in [7] was 13.5%; in experiment [8] it was 9.36%; in experiment [9], 7.81%; in experiment [10], -6.03%.
As to `COc1cc(N2CCN(C(C)C)CC2)ccc1Nc1nc(Nc2ccc(F)cc2C(N)=O)c2cc[nH]c2n1`, the inhibition is 82.8% in experiment [1]; 39.9% in experiment [2]; 81.7% in experiment [3]; 6.98% in [4]; 2.33% in experiment [5]; 7.72% in experiment [6]. In addition, the inhibition in experiment [7] came out at 3.84%; in experiment [8], 7.85%; in experiment [9] it was 3.24%; in experiment [10], 4.7%.
As to `COc1cccc(-c2c[nH]c3c(N/N=C/c4ccncc4)ncnc23)c1`, the inhibition amounted to 8.57% in experiment [1]; 1.82% in [2]; 2.81% in [3]; 0.74% in [4]; 6.34% in [5]; 1.79% in experiment [6]. For the same molecule, the inhibition in experiment [7] is 9.49%; in [8] it was 4.63%; in experiment [9], 8.05%; in experiment [10], 4.93%.
Consider `CC(=O)NCc1cccc(C#Cc2cncnc2Nc2ccc(OCc3cccc(F)c3)c(Cl)c2)c1`, for which the inhibition was 0.86% in [1]; 0.32% in [2]; 0.52% in experiment [3]; -0.81% in experiment [4]; -0.46% in [5]; -2.84% in [6]. Also, the inhibition is -0.08% in experiment [7], 0.88% in experiment [8], 0.49% in experiment [9] and 0.41% in [10].
`CC(C)COC(=O)c1ccc2c(c1)/C(=C/Nc1ccc(S(N)(=O)=O)cc1)C(=O)N2`: the inhibition in experiment [1] was 11.1%; in [2], -0.89%; in experiment [3] it was -0.27%; in experiment [4], 0.13%; in experiment [5] it was 4.86%; in experiment [6], -0.6%. For the same molecule, the inhibition in experiment [7] worked out at 17.3%; in experiment [8], 0.1%; in experiment [9] it was 10.8%; in [10], 4.93%.
With `CNC(=O)c1cccc(C#Cc2cncnc2Nc2ccc(OCc3cccc(F)c3)c(Cl)c2)c1`, the inhibition is 2.2% in experiment [1]; 0.17% in experiment [2]; 1.47% in experiment [3]; -1.46% in experiment [4]; 0.26% in experiment [5]; 0.94% in experiment [6]. The values for the inhibition in experiment [7], in experiment [8] and in experiment [10] were 8.07%, 1.87% and 0.5%, respectively.
As to `CS(=O)(=O)CCNCc1ccc(-c2ccc3ncnc(Nc4ccc(OCc5ccccc5)c(C(F)(F)F)c4)c3c2)o1`, the inhibition in experiment [1] was found to be 1.94%; in experiment [2], 3.29%; in experiment [3], 3.27%; in [4], 1.07%; in experiment [5] it was 5.49%; in experiment [6], 3.74%. Also, the inhibition in experiment [7] is 6.37%; in experiment [8], 4.77%; in [9] it was 5.71%; in experiment [10] it was 2.52%.
Consider `Cc1cccc2c1NC(=O)/C2=N\Nc1ccc(S(N)(=O)=O)cc1`, for which the inhibition in experiment [1] is 0.93%; in experiment [2], 2.06%; in experiment [3], 2.97%; in [4] it was 6.31%; in experiment [5], 5.84%; in experiment [6], 7.75%. Besides, the inhibition in experiment [7] was 3.25%; in experiment [8], 3.97%; in experiment [9], 3.33%; in [10], 2.12%.
With `O=C(Nc1n[nH]c2cc(-c3ccc(F)cc3)ccc12)C1CC1`, the inhibition was 1.55% in experiment [1]; 1.98% in [2]; 2.43% in experiment [3]; 3.72% in [4]; 5.84% in experiment [5]; 1.37% in [6]. Also, the inhibition in [7] is 3.08%; in experiment [8] it was 4.83%; in experiment [9] it was 3.2%; in experiment [10] it was -1.21%.
